In paper PMC4336329 (PLoS ONE, 2015):
In all, about 310,000 compounds went through this assay and about 14,000 (4.5%) showed an effect of 50% or more. Effects have a minus sign here. The full list was thinned out, with strong results kept by preference.

target: human ether-à-go-go-related gene (hERG) potassium channel (human, UniProt Q12809); test: primary screen, population patch clamp on CHO cells stably expressing hERG; higher = less effect of the substance
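Also: peak tail current of the secondary pulse compared with the same well before compound.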

human ether-à-go-go-related gene (hERG) potassium channel, sequence (Q12809 whole entry, looked up): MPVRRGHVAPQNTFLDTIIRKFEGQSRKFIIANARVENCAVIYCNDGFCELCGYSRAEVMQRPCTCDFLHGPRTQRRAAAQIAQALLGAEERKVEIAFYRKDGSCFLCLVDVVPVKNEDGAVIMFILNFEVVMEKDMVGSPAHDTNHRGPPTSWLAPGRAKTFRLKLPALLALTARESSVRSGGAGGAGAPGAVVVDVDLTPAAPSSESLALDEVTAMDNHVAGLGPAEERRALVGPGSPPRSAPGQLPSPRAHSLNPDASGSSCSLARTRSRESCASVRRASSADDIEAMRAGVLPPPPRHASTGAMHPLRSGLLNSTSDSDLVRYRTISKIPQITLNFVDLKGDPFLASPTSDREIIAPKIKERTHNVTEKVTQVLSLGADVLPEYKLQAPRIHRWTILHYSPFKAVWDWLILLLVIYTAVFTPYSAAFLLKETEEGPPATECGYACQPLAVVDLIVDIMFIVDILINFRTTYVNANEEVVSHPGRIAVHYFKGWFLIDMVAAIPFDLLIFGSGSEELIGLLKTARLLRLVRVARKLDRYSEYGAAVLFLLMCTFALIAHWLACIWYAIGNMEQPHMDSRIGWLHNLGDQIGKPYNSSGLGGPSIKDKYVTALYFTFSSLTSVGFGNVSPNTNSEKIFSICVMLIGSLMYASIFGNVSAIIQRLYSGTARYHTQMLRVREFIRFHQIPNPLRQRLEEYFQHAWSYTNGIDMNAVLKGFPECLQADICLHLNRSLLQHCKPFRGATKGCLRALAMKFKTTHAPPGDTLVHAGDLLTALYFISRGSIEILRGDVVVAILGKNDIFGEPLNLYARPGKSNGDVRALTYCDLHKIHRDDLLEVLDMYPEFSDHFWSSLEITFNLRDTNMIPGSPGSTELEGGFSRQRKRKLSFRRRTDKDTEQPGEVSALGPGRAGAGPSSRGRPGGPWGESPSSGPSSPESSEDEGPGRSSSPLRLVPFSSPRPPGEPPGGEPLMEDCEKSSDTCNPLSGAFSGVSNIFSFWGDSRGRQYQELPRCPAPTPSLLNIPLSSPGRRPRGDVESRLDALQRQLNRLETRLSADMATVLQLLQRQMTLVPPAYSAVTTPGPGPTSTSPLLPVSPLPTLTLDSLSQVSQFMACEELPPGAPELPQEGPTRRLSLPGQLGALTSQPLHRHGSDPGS

| SMILES | hERG current change (%, negative = inhibition) at 10uM [%] |
| --- | --- |
| COc1ccc(NC(=O)c2oc3ccccc3c2NC(=O)C2CCCO2)cc1OC (stereo not drawn) | -17.8 |
| COCCCNC(=O)C1CCN(C(=O)c2oc3cc4sc(N(C)C)nc4cc3c2C)CC1 | 7.03 |
| Cc1sc(NC(=O)c2ccc(Br)s2)c(C(N)=O)c1C | 17.5 |
| COc1ccc(CN2CCN(Cc3ccco3)CC2)c(OC)c1.O=C(O)C(=O)O | -46.4 |
| CCOc1ccc2nc(NCCNC(=O)C(C)(C)C)c(C)cc2c1 | -46.1 |
| CCOC(=O)COc1ccc(N)cc1CC(NC(C)=O)(C(=O)OCC)C(=O)OCC | -72.7 |
| O=c1[nH]c2ccccc2n1CCCOc1ccccc1 | 4.34 |
| Cc1ccc(CNC(=O)c2cc(-c3ccccc3C)n(CC3CC(c4cccc([N+](=O)[O-])c4)=NO3)n2)cc1 (stereo not drawn) | 13.6 |
| COc1ccc(Br)cc1/C(C)=N/NC1=NCCN1.Cl | -26.7 |
| COc1cccc(C(C(=O)NC2CCCC2)N(C(=O)c2ccco2)c2ccc(C(C)=O)cc2)c1OC (stereo not drawn) | -13.3 |
| Cc1[nH]c2ccccc2c1C(=O)C(=O)N1CC=C(c2ccccc2)CC1 | -11.3 |
| O=C(Nc1ccc(Br)cc1Br)c1cccc2c1C(=O)N(C1CCCCC1)C2 | 12.8 |
| COc1cc(CN2CCCC(CO)(Cc3cccc(Cl)c3)C2)cc2c1OCO2 (stereo not drawn) | -68.1 |
| Cc1ccc(Oc2ccc(/C=N/O)cn2)cc1 | -1.45 |
| CCOC(=O)C(CC)Sc1nc2c(c(=O)[nH]c(=O)n2C)n1CCc1ccccc1 (stereo not drawn) | -67.8 |
| COc1ccc(-n2c(SCC(=O)OC(C)C)nnc2-c2ccccn2)cc1 | -14.4 |
| Fc1ccc2c(c1)Sc1ccc(Cl)cc1CC2N1CCN(CCC2OCCO2)CC1 (stereo not drawn) | -8.68 |
| COc1ccccc1C1(CCN=Cc2ccc(N(C)C)cc2)CCOC(C)(C)C1 (stereo not drawn) | -2.03 |
| Cc1noc(C)c1CCC(=O)NC1CCCN(Cc2ccc(CC(C)C)cc2)C1 (stereo not drawn) | -66.8 |
| O=C(Nc1ccc(Cl)cn1)C1CCCN(c2ncnc3c2nc2n3CCCCC2)C1 (stereo not drawn) | -57.7 |
| COc1cccc(NC(=O)C2CCCN(c3ncnc4c3nc3n4CCCCC3)C2)c1 (stereo not drawn) | -67.4 |
| Cc1ccc(NC(=O)C2CCCN(S(=O)(=O)c3c(C)noc3/C=C/N(C)C)C2)cc1F (stereo not drawn) | -1.44 |
| CC(=O)c1ccc(N2CCN(C(=O)[C@H](C)NC(=O)c3ccccc3Cl)CC2)cc1 | -9.57 |

| SMILES | hERG current change (%, negative = inhibition) at 10uM [%] |
| --- | --- |
| CCc1cc2cccc(C)c2nc1SCC(=O)N1CCN(C(=O)c2ccco2)CC1 | -54.4 |
| CC1CC(C)CN(C(=S)Nc2ccc(OC(F)F)cc2)C1 (stereo not drawn) | -36.6 |
| CSc1cccc(CN2CCC(n3nccc3NC(=O)C3CC3)CC2)c1 | -51.4 |
| Cc1ccc(OCC(=O)NCCN2CCCC2)cc1.Cl | 2.48 |
| CSc1nsc(SC)c1NC(=O)OCCc1ccccn1 | -6.18 |
| CCc1nnc(NC(=O)CSc2ccc(-c3ccccc3OC)nn2)s1 | -7.08 |
| COc1ccc(OC)c(S(=O)(=O)N2CCC(C(=O)NCc3ccc4c(c3)OCO4)CC2)c1 | -3.84 |
| O=C(C[n+]1ccccc1)N1c2ccccc2Sc2ccccc21.[Cl-] | 20.7 |
| Br.C/C(CC1CC(COCC(C)C)OC1=O)=N\Nc1nc(-c2ccccc2)cs1 (stereo not drawn) | -15.5 |
| Cc1ccc2cc3cc(C(=O)NCCCN4CCCC4)oc3nc2c1 | -15.5 |
| Cc1nc2c(-c3ccccc3)c(C)nn2c(C)c1CCC(=O)N1CCC2(CC1)OCCO2 | -40.5 |
| Cc1cc2c(=O)n(Cc3ccco3)c(SCC(=O)NCc3ccco3)nc2s1 | -35.8 |
| CCOc1ccc(CCNC(=O)C2CCN(c3nn4c(=O)cc(C)nc4s3)CC2)cc1OCC | -8.23 |
| CC(C)CN1CCN(Cc2ccc(C#CC(C)(C)O)cc2)CC1CCO (stereo not drawn) | 8.57 |
| COC(=O)C1=C(c2ccc(OC(F)(F)F)cc2)C[C@@H]2CC[C@H]1N2C(=O)NCCOc1ccc(OC)cc1 | -26.3 |
| Brc1ccc(OCCCCN2CCCCC2)cc1 | -53.6 |
| COC(=O)[C@@H](NC(=O)c1ccc2c(c1)S(=O)(=O)c1ccccc1C2=O)C(C)C | 8.57 |
| Cc1cc(=O)[nH]c(N/N=C/c2c(C)oc3ccccc23)n1 | -0.943 |
| O=C(N/N=C/c1ccccn1)C1CC1 | -69.4 |
| Nc1nnnn1CC(=O)OCc1cccc(Br)c1 | -13.8 |
| CC(C)(C)C(=O)Nc1c2c(nn1-c1ccc(F)cc1)CSC2 | 13.4 |
| COc1cccc(CN(C)C(=O)CCNC(=O)c2ccc(Br)cc2)c1 | 0.786 |
| CCN(CC)CC(=O)Nc1c2c(nc3ccccc13)N(C)CC2.O=C(O)C(=O)O | 16.5 |

| SMILES | hERG current change (%, negative = inhibition) at 10uM [%] |
| --- | --- |
| Cc1ccc(Cl)cc1N1CCN(CC(O)COCc2ccco2)CC1.O=C(O)C(=O)O (stereo not drawn) | -73.1 |
| N#CC1(NC(=O)COC(=O)CCCN=C2NS(=O)(=O)c3ccccc32)CCCCC1 | 15 |
| CCC1Oc2ccccc2N(CC(=O)NCCC2=CCCCC2)C1=O (stereo not drawn) | 3.64 |
| N#Cc1ccc(CSc2nnc3ccccn23)cc1 | -0.562 |
| NNC(=O)CN1C(c2ccccc2)=Nc2ccc(Br)cc2C1c1ccccc1 (stereo not drawn) | -20 |
| CCN1/C(=C/c2ccc3cc(C)ccc3[n+]2CC)Sc2ccc3sccc3c21.[I-] | -44.5 |
| Cc1ccc(CN(C)CCc2ccccn2)cc1 | -41.1 |
| COc1ccc(OC)c2nc(-c3cccnc3)ccc12 | 10.2 |
| COc1ccccc1OCC(=O)Nc1cccc(-c2nc3ccccc3o2)c1 | 0.23 |
| NC(=O)c1ccc(Oc2cccc3cccnc23)c([N+](=O)[O-])c1 | -13.4 |
| COC(=O)c1ccc(N2CCN(CCNC(=O)Nc3ccc(OC)cc3)CC2)cc1 | -0.192 |
| CCN(CC)CC(C)OC(=O)c1cc(OC)c(OC)c(OC)c1.Cl (stereo not drawn) | -11.5 |
| N#Cc1nc(-c2ccccc2Cl)oc1NCc1ccco1 | -8.28 |
| Cc1ccc(C(=O)OCC(=O)Nc2ccc3[nH]c(=O)[nH]c3c2)cc1S(=O)(=O)N1CCOCC1 | 4.19 |
| CC(C)Oc1ccc(C(=O)OCC(=O)N2CCCc3ccccc32)cc1 | 6.85 |
| CC(=O)Nc1c(C)nn(C(C)=O)c1C | 16.4 |
| OCCC1CN(Cc2cccn2-c2cccnc2)CCN1Cc1ccccc1 (stereo not drawn) | -42.4 |
| COc1ccc(N2C(=O)NC(=O)C(CCc3ccncc3)(CCc3ccncc3)C2=O)cc1 | -23.6 |
| N#Cc1cnn(-c2cccc(Cl)c2)c1N | 11.6 |
| CC(C)(C)c1ccc(C(=O)c2c[nH]c(C(=O)NCCc3ccccn3)c2)cc1 | 15.1 |
| CCOc1ccccc1NC(=O)Nc1ccsc1C(=O)OC | -62 |
| c1ccc2c(Nc3nc4c(s3)CCCC4)cccc2c1 | 2.23 |
| CC(=O)NC12CC3CC(C1)CC(C(=O)Nc1nc4ccc(S(C)(=O)=O)cc4s1)(C3)C2 | -1.14 |

| SMILES | hERG current change (%, negative = inhibition) at 10uM [%] |
| --- | --- |
| COc1cc(OC)c2ccc(=O)oc2c1C(CCN1CCCC1)c1ccc2c(c1)OCO2 (stereo not drawn) | -56.7 |
| Cc1ccc(NC(=O)N(CCCN2CCOCC2)Cc2cccs2)cc1C | -47.6 |
| C=CCc1cccc(CNc2cnc3ccccc3c2)c1O | -4.21 |
| Cc1ccc(CSCCNC(=O)CN(c2cccc([N+](=O)[O-])c2)S(C)(=O)=O)cc1 | -53.2 |
| COC(=O)C(NC(=O)CCC(=O)N[C@@H](C(=O)OC)c1ccccc1)c1ccccc1 (stereo partly drawn) | 9.88 |
| CCC(C)(C)n1nnnc1C(c1ccc(OC)cc1)N1CCN(C(=O)c2ccco2)CC1 (stereo not drawn) | -41.6 |
| Cc1cnc(C(=O)OCC(=O)N(C)CC(=O)Nc2ccccc2Cl)cn1 | -2.14 |
| Cc1cc(C)nc(N2CCC(C(=O)Nc3ccc4c(c3)CCC4)CC2)n1 | 17.3 |
| CC(C)c1ccc(C(=O)CC2(O)C(=O)N(CN3CCOCC3)c3ccccc32)cc1 (stereo not drawn) | 10.4 |
| O=C(CSc1nnc(NC(=O)c2cccc(F)c2)s1)NC1CCCC1 | 13.9 |
| ON1C2CCCCC2N(O)C1c1ccccc1F (stereo not drawn) | 16.7 |
| C/C(CC(=O)NC1CCCCCC1)=N\NC(=O)c1cnccn1 | 2.01 |
| Cc1cc(N2CCN(C(=O)Nc3ccc(F)cc3F)CC2)c2ccccc2n1 | -72.2 |
| Br.O=C(CN1CCCCC1)c1ccc(OC(F)F)cc1 | -69.6 |
| O=c1c2[nH]c3ccc(Br)cc3c2ncn1Cc1ccncc1 | -4.79 |
| CCCCCn1c(=O)c(C(=O)Nc2cccc(C)c2)c(O)c2ccccc21 | 20.7 |
| O=C(CN1CCN(CC(=O)Nc2ccc(OCc3ccccc3)cc2)CC1)Nc1ccc(F)cc1 | -72.5 |
| Cc1ccc(NC(=O)Nc2c(C)n(C)n(-c3ccccc3)c2=O)cc1C | 13.1 |
| Cc1nc2ccccc2c(=O)n1/N=C/c1ccccc1 | -0.523 |
| Cc1ccccc1N1CCN(Cc2nc(Cc3ccccc3F)no2)CC1 | -3.53 |
| CCCCc1ccc(NC(=O)N2CCN(c3cc(C)nc4ccccc34)CC2)c(C)c1 | -61.6 |
